# The whole screen tested about 140,000 compounds, of which about 4,300 (3.1%) were called active. Not shown: some 21% with an inconclusive outcome. What follows is part of a selection rich in actives, with near analogues and random picks from the rest. Unmarked numbers belong to inactive results.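 How the source made its calls: active means readout at or below -70, meaning at least 70% loss of cells showing the perinucleolar compartment, a nuclear body marking cancer cells; inconclusive means readout between -30 and a set limit; inactive means the rest.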
# Test: High Content Assay for Compounds that inhibit the Assembly of the Perinucleolar Compartment;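 further: plate controls were DMSO wells for no effect and camptothecin positive control wells for full effect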
# Conditions: PC3M PTB-GFP, PNC prevalence imaging, 16 h; at 10 µM; active compounds read low
# Description: High Content Assay for Compounds that inhibit the Assembly of the Perinucleolar Compartment NIH Chemical Genomics Center [NCGC] NIH Molecular Libraries Probe Centers Network [MLPCN] MLPCN Grant: MH082371-01A2 Assay Submitter (PI): Sui Huang, Northwestern University, Feinberg School of Medicine, Cell and Molecular Biology, Chicago, Illinois. The perinucleolar compartment (PNC) is a non-membrane-bound nuclear subdomain that is associated with but structurally distinct from the nucleolus. The PNC is a heritable trait, in which the number of PNCs per cell in daughter cells often mimics that of their mother cells. The PNC is heterogeneous in shape, is stable through interphase, disassembles during mitosis, and reassembles in early G1. The PNC is concentrated with newly synthesized RNA polymerase III (pol III) RNAs (MRP RNA, RNAse P H1 RNA, hY RNAs[hY1, 2, 5], Alu RNA, and SRP [7SL] RNA) and RNA binding proteins (nucleolin, PTB, CUG-BP, KSRP, Raver1, Raver2, and Rod). […] Extensive in vitro studies have shown that the PNC is unique to tumor cells and preferentially forms in tumor cells derived from solid tissues. Examination of cancer cell lines from various origins and malignant capacities has shown that PNC prevalence correlates with the malignancy of tumors and has the potential to be developed as a pan-cancer prognostic marker. […] Although the PNC is associated with a DNA locus and a handful of components have been identified, much remains to be investigated regarding the structure and function of the PNC and its mechanistic link to cancer. We have previously shown that PNC prevalence reduction is a valid strategy to identify compounds that can be used to study the structure and function of the PNC. It is necessary, however, to create a screening platform that is able to test a large number of compounds in an automated fashion. Here we report the development and robustness of an automated whole-cell phenotypic image-based screening assay that is capable of identifying such compounds.
# PNC High Content Imaging Assay Procedure: 1. Cells at a density of 75-90% confluency in T175 flasks were harvested using 7 ml TrypLE Express cell dissociation reagent. After dissociation (5 minutes room temperature incubation) 10 ml of complete media was added to the TrypLE/cell suspension. The liquid was transferred to a 50 ml Conical tube and cells were pelleted at 1000 RPM for 5 min. Supernatant was removed and cells were resuspended to a final density of 150-200 cells/ul in complete media. 2. Cells were plated in 5 ul volume (750-1000 cells/well) into 1536 well Black uclear Aurora Low Base plates and allowed to recover and adhere at 37 C in a humidified 5% CO2 incubator for 4 hours. 3. After 4 hour incubation, compound libraries (23 nl of […] in columns 5-48) were transferred to the plates in duplicate using a 1536 well pintool. Camptothecin positive control (59 uM final) was added to column 2 and 1:3 dilutions of camptothecin was added to column 3. DMSO negative controls were present in columns 1 and 4. 4. After a 16 hour incubation in the 37 C incubator, cells were fixed by the addition of 4 ul of 6% EM grade paraformaldehyde (containing 0.1% triton X 100) directly to the cells. The plates were incubated at room temperature for 20 minutes. The liquid was removed using a 32 channel Kalypsys aspirator and the fixed cells were washed twice with 5 ul PBS followed by a final addition of 5 ul PBS containing 1 ug/ml Hoechst 33342. 5. Fixed plates were sealed and sotred at 4C until imaged. 6. Plates were imaged on an InCell 1000 automated microscope using a 20 x objective, a standard FITC filter set, no camera binning, and an exposure time of ~100-150 msec/well. 7. Data analysis. PNC prevalence was determined using the Multitarget analysis module from InCell Workstation software (V3.5 ) and analysis was run on a quad core workstation using the Incell Developer Toolbox (V1.7). […]
row,SMILES,"activity change (PNC), negative = inhibition"
1,O=C(OCN1C(=O)c2ccccc2C1=O)/C(=C\c1ccco1)NC(=O)c1ccccc1,73.8%
2,Cc1ccc2[nH]c(=O)c(CC=C(Cl)Cl)c(C)c2c1,8.75%
3,COc1cccc(/C=N\NC(=O)C2=NNC(=O)C2C)c1O (centres undefined),-8.21%
4,Cc1cc2c(c(=O)n1Cc1ccco1)C(c1ccccc1)C(C#N)=C(N)O2 (centres undefined),-6.34%
5,CCCC(NC(=O)c1ccco1)c1nc2ccccc2[nH]1 (centres undefined),16.4%
6,Cc1cc(C(=O)OCC(=O)Nc2nnc(C(C)C)s2)c2ccccc2n1,3.82%
7,COCCNC(=O)COc1ccc(C)c(C)c1,-16.6%
8,CCc1nnc(NC(=O)CCN(c2ccc(C)cc2)S(=O)(=O)c2ccccc2)s1,2.13%
9,Clc1cccc(CN2COc3c(cc(Cl)c4cccnc34)C2)c1,-27.1%
10,Cc1cc(F)ccc1S(=O)(=O)N1CCCOC1CNC(=O)C(=O)NCCC1=CCCCC1 (centres undefined),14.2%
11,c1ccc2[nH]c(NCCN3CCOCC3)nc2c1,-1.68%
12,COc1ccc(OCCCON2C(=O)c3ccccc3C2=O)cc1,0.67%
13,Cc1ccc(C(C)NC(=O)Cn2nc(C)c([N+](=O)[O-])c2C)cc1 (centres undefined),1.18%
14,CCC(=O)NCCc1nc2ccccc2n1CC,14%
15,CC(=O)Nc1cccc(/C(C)=N/NC(=O)c2ccccc2Cl)c1,5.62%
16,COc1ccc(C(=O)Nc2ccc(S(=O)(=O)NC(C)C)cc2)cc1,-112% (active)
17,CC(C)(C)CC(C)(C)NCC(O)COCCOc1ccc(Br)cc1 (centres undefined),6.23%
18,COc1ccc(CC(=O)Nc2c3c(nn2-c2cccc(Cl)c2)CS(=O)C3)cc1 (centres undefined),-119% (active)
19,COC1=CCC2([N+](=O)[O-])CN(CC(=O)O)CC1([N+](=O)[O-])C2 (centres undefined),6.59%
20,Cc1ccc(S(=O)(=O)N(NC2=NS(=O)(=O)c3ccccc32)C(=O)c2ccccc2)cc1,35.5%
21,O=C(c1ccc2c(c1)OCO2)N1CCNc2ccccc2C1,-29.9%
22,CCC(C)(C(=O)Nc1ccccc1C)N(C(=O)CNC(C)=O)c1ccc(C)cc1 (centres undefined),-15.4%
23,C=CCNC(=O)/C=C/c1ccc(C(C)C)cc1,29.5%
24,Cc1ccc(S(=O)(=O)/N=C(/Nc2ccccn2)c2ccc(Cl)cc2)cc1,-85% (active)

row,SMILES,"activity change (PNC), negative = inhibition"
1,CC1CCCCN1S(=O)(=O)c1ccc(S(=O)(=O)N(CC(=O)Nc2ccccc2)Cc2cccs2)cc1 (centres undefined),-17.2%
2,CCOC(=O)N1CCN(C(=O)C2CCN(Cc3ccc(OC)cc3OC)CC2)CC1,33.2%
3,Cc1cc(/C=C2\SC(=Nc3ccc(N4CCOCC4)cc3)N(C)C2=O)c(C)n1-c1cccnc1,-27.8%
4,O=C1/C(=C\c2cccnc2)CN(Cc2ccccc2)C/C1=C\c1cccnc1,-112% (active)
5,COc1cccc(NC(=O)CN2CCN(c3nc(-c4cccc(OC)c4)cs3)CC2)c1,43%
6,CCCCN(C)C(=O)C1CCN(Cc2ccccn2)CC1,-84.5% (active)
7,Cc1ccc(CC(=O)Nc2ccc(OC(F)F)c(Cl)c2)cc1C,5.84%
8,CCOc1ccc2[nH]c(=O)c(CN(Cc3nnnn3Cc3ccccc3)CC3CCCO3)cc2c1 (centres undefined),-2.29%
9,CCOC(=O)c1c(C)[nH]c(=S)c(C#N)c1-c1ccccc1,32.4%
10,OC(COCc1ccco1)CN1CCN(c2ccccc2)CC1 (centres undefined),-85.3% (active)
11,Cc1nc2ccccc2c(=O)n1CCCn1ccnc1,-81.9% (active)
12,O=C(/C=C/c1ccccc1[N+](=O)[O-])NCC1CCCO1 (centres undefined),58.9%
13,COc1ccccc1Nc1nc(N)nc(CN(C)C2CCCCC2)n1,-29.7%
14,Cc1ccc(C(=O)/C=C/c2c(C)nn(-c3ccccc3)c2Cl)cc1,-11.1%
15,CC(NC(=O)C(=O)NN=C1CCC(C(C)(C)C)CC1)c1ccccc1 (centres undefined),-5.42%
16,CCc1nnc(NC(=O)C2CC(=O)N(c3ccc4c(c3)OCCO4)C2)s1 (centres undefined),-107% (active)
17,Cc1ccc(/C(N)=N/OC(=O)COc2ccc(Cl)c(C)c2)cc1,48.8%
18,CCOC(=O)c1cc2n(c1N)-c1ccccc1C2=O,32%
19,Cc1nc(SCC(=O)Nc2cc(C)on2)c2c3c(sc2n1)CCCC3,-9.46%
20,CCOC(=O)C1=C(C)NC(=O)NC1c1ccccc1 (centres undefined),2.37%
21,Cc1cc(=O)[nH]c(SCc2cc(Cl)ccc2OC(F)F)n1,4.54%
22,N/C(=N\OC(=O)CC1CCCCC1)c1ccccc1,-25.3%
23,N#CCOc1ccc(C2=NO[C@@H]3[C@@H]4C[C@@H]([C@H]5C(=O)N(c6ccc7c(c6)OCO7)C(=O)[C@@H]45)[C@H]23)cc1,-91.1% (active)
24,Cn1ncc2c(NNC(=O)Cc3cccc4ccccc34)ncnc21,-13.1%

row,SMILES,"activity change (PNC), negative = inhibition"
1,CC(=O)Nc1cccc(Oc2cc(C#N)c(C#N)cc2N2CCOCC2)c1,-107% (active)
2,COc1ccc(NC(=O)Nc2ccc3nsnc3c2)cc1,-27.5%
3,CC(=O)Nc1ccc(S(=O)(=O)NCC(=O)OCc2cc(=O)oc3ccc4ccccc4c23)cc1,-24.6%
4,Cc1cc(C(=O)NNC(=S)NC(C)c2ccccc2)cs1 (centres undefined),1.77%
5,CCc1ccc(Oc2coc3cc(OC(=O)c4cc5ccccc5oc4=O)ccc3c2=O)cc1,2.64%
6,COc1ccccc1Nc1ncnc2c1oc1ccccc12,52.9%
7,COc1ccc(C)cc1S(=O)(=O)N(CC(=O)Nc1cccc([N+](=O)[O-])c1)c1ccc(C)cc1,-81.9% (active)
8,O=[N+]([O-])c1ccc(N2CCNCC2)cc1NCc1cccnc1,59.2%
9,Cc1ccc(N(C(=O)C(F)(F)F)C(C(=O)NC2CCCCC2)c2ccncc2)cc1C (centres undefined),0.653%
10,Cc1cccc(C)c1NC(=O)C(c1ccccc1)N1CC(=O)Nc2ccccc21 (centres undefined),43.2%
11,N#C/C(=C/c1ccc(N2CCCCC2)o1)C(=O)NCCc1c[nH]c2ccccc12,-86.8% (active)
12,CCOc1ccccc1C(=O)NCCCn1ccnc1,15.6%
13,Cc1ccccc1NC(=O)c1ccc(COc2ccc3c(C)cc(=O)oc3c2)cc1,90.9%
14,Cc1ccc(NC(=O)COC(=O)CCc2nc3ccccc3n2-c2ccccc2)c(C)c1,55.5%
15,O=C(c1cccs1)n1nc(NCc2ccccc2)nc1NCc1ccccc1,-4.14%
16,CCCCN(Cc1ccccc1)C(=O)C1CCN(Cc2sccc2C)CC1,30.3%
17,COc1ccc(/C=N/Nc2nc3ccccc3c(=O)[nH]2)cc1,25.5%
18,COc1ccc2[nH]c(=O)c(CN(Cc3nnnn3CCc3ccccc3)CC3CCCO3)cc2c1 (centres undefined),-7.29%
19,C=CCOc1ccc(/C=N/n2cncn2)cc1OC,5.24%
20,Cc1cccc2cc3c(N)c(C(=O)N4CCCc5ccccc54)sc3nc12,-97.5% (active)
21,CCN(CC)c1ccc(C(=O)N/N=C(\C)c2cccc(OC)c2)cc1,14.7%
22,N#C/C(C(=O)N1CCOCC1)=C1/SC(Cc2ccc(F)cc2)C(=O)N1c1ccccc1 (centres undefined),2.9%
23,COc1cc(OC)cc(C(=O)Nc2ccc(S(=O)(=O)Nc3cc(C)on3)cc2)c1,-25.6%
24,CC(C)(C)n1nnc(CCc2nnn(C(C)(C)C)n2)n1,-91.9% (active)

row,SMILES,"activity change (PNC), negative = inhibition"
1,Cc1ccc(S(=O)(=O)NCC(=O)N2CCN(c3ccccn3)CC2)cc1,-10%
2,CC(=O)Nc1cccc(NC(=O)c2c(-c3ccccc3)noc2C)c1,19.7%
3,O=C(Nc1nnc(SCc2ccc(Cl)cc2Cl)s1)C1COc2ccccc2O1 (centres undefined),43%
4,O=C1NC(c2ccccc2)CCC1(Cl)Cl (centres undefined),-7.09%
5,Cc1occc1C(=O)NNC(=S)NCC(C)C,-25.7%
6,COc1cc(C2C(N3C(=O)c4ccccc4C3=O)C(=O)N2c2ccc(C)c(C)c2)cc(OC)c1OC (centres undefined),31.7%
7,CS(=O)(=O)c1sc2nc(-c3ccccc3)cc(-c3ccccc3)c2c1N,18.6%
8,COc1ccc(C(CC(=O)c2ccccc2)S(=O)(=O)c2ccccc2)cc1 (centres undefined),10.3%
9,CCCCOC(=O)c1[nH]c(C)c(C(=O)OC)c1C,-88.2% (active)
10,Cc1ccc(S/C(=N\S(=O)(=O)c2ccc(Cl)cc2)c2ccccc2)cc1,-26.8%
11,Cc1cc(C)n(-c2nc(SCC(=O)N3CCCC3)c3c4c(sc3n2)CCCC4)n1,26%
12,CC(=O)Nc1cccc(/C(C)=N/NC(=O)c2c(-c3ccccc3Cl)noc2C)c1,-109% (active)
13,COc1cc(/C=N/O)ccc1OCc1ccc([N+](=O)[O-])cc1,15.8%
14,COc1cc2c(cc1OC)CN(C(=O)c1ccc(S(=O)(=O)N3CCCCCC3)cc1)CC2,-8.24%
15,O=c1[nH]cnc2c1c(-c1ccccc1)cn2-c1ccc(F)cc1,-108% (active)
16,O=C(CCN1C(=O)C2C3C=CC(C3)C2C1=O)Nc1ccccc1F (centres undefined),25%
17,Cc1ccc(NC(=O)CCC(=O)N/N=C/c2ccco2)c(C)c1,-23.4%
18,Cc1cc(NC(=O)c2cccc(N3C(=O)CCC3=O)c2)no1,-7.91%
19,Cc1cc(C)nc(SC2CCCCC2NS(=O)(=O)c2ccc(Cl)cc2)n1 (centres undefined),-107% (active)
20,COC(=O)c1sccc1NC(=O)COc1ccc(Cl)cc1,-3.53%
21,COC(=O)c1cnn2c(C(F)(F)F)cc(-c3ccco3)nc12,48.3%
22,COC(=O)Cc1csc(/N=C/c2c(O)n(-c3cccc(C(F)(F)F)c3)c(=O)c3ccccc23)n1,-11.4%

# Reference: PubChem BioAssay AID2417 (National Center for Advancing Translational Sciences (NCATS), 2010)
